# Laboratory results: PubChem BioAssay (NCI)
# This is part of a sample that, as a whole, favours compounds with a hit. Of some 83,000 tested, about 20% had one in any assay.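 Each cell line was grown in a 96-well plate and treated with one concentration of compound for 48 hours. Values below 10 were considered active.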 A number with no mark means an inactive call. Active and inactive are the calls of the source.
# Tests used:
# Assay in all cases: NCI-60 one-dose screen, 48 h (100 = growth as untreated, 0 = no growth, -100 = all killed)
# Conditions in all cases: 10 µM unless noted
# NCI-H23 lung = tested on: NCI-H23 lung
# NCI-H226 lung = tested on: NCI-H226 lung
# NCI-H322M lung = tested on: NCI-H322M lung
# HOP-62 NSCLC = tested on: HOP-62 NSCLC
# NCI-H460 lung = tested on: NCI-H460 lung
# HOP-92 NSCLC = tested on: HOP-92 NSCLC
# NCI-H522 lung = tested on: NCI-H522 lung
# A549/ATCC NSCLC = tested on: A549/ATCC NSCLC
# 786-0 renal = tested on: 786-0 renal
# COLO 205 colon = tested on: COLO 205 colon
# DU-145 prostate = tested on: DU-145 prostate
# K-562 leukemia = tested on: K-562 leukemia
# MALME-3M melanoma = tested on: MALME-3M melanoma
# MDA-MB-231 breast = tested on: MDA-MB-231 breast
# RXF 393 renal = tested on: RXF 393 renal
# SF-268 CNS = tested on: SF-268 CNS
# SF-295 CNS = tested on: SF-295 CNS
# SF-539 CNS = tested on: SF-539 CNS
# UACC-257 melanoma = tested on: UACC-257 melanoma
# M14 melanoma = tested on: M14 melanoma
SMILES,growth (NCI-H23 lung),growth (NCI-H226 lung),growth (NCI-H322M lung) [%],growth (HOP-62 NSCLC) [%],growth (NCI-H460 lung),growth (HOP-92 NSCLC),growth (NCI-H522 lung),growth (A549/ATCC NSCLC),growth (786-0 renal) [%],growth (COLO 205 colon),growth (DU-145 prostate),growth (K-562 leukemia),growth (MALME-3M melanoma),growth (MDA-MB-231 breast),growth (RXF 393 renal) [%],growth (SF-268 CNS) [%],growth (SF-295 CNS),growth (SF-539 CNS),growth (UACC-257 melanoma),growth (M14 melanoma)
COC(=O)N[C@H]1CCc2cc(OC)c(OC)c(OC)c2-c2ccc(SC)c(=O)cc21,23.3%,-3.52% (active),29.8,23.4,2.04% (active),15.2%,-17.9% (active),13.6%,14.1,-18.6% (active),1.4% (active),9.06% (active),37.3%,-22.3% (active),22.5,15.9,7.65% (active),-27.6% (active),59.4%,3.18% (active)
Nc1cc(N)c2cccnc2c1O,35.5%,89.8%,78,69.5,15.2%,72.3%,67.2%,63%,89.8,102%,72.7%,37.5%,85%,78.6%,74.9,83.4,63.2%,66.1%,76.1%,76.5%
O=S(=O)(NCCCNc1nccc(-c2c(-c3cccc(O)c3)nc3occn23)n1)c1ccc(F)cc1,88.6%,110%,103,117,80.9%,116%,77.7%,88.8%,92.1,35.5%,85.8%,68.7%,17.9%,62.7%,68,84.5,101%,101%,19.7%,27.5%
Cc1cc2cc3cc(C)c(N)cc3[n+](C)c2cc1N,0.672% (active),30.9%,28.4,19.3,-14.5% (active),-11.9% (active),-4.5% (active),3.82% (active),14.7,-46.5% (active),19.1%,9.81% (active),1.11% (active),20.2%,26.3,14.2,-4.54% (active),17.3%,5.88% (active),18.7%
O=C(N=Nc1c(O)[nH]c2ccc(F)cc12)c1cc2ccccc2[nH]1,97.4%,94.6%,94.4,94.5,100%,96.4%,77.8%,91.3%,97.3,117%,95.9%,91.7%,99.8%,95.1%,104,88.3,100%,99.8%,106%,94.9%
Cc1cc(C)n(Nc2nc3ccccc3[nH]c2=O)c(=O)c1C#N,89.8%,89%,100,93,100%,76.2%,93.3%,96.9%,96.5,113%,101%,94.3%,91.7%,80.6%,97.9,92.9,95.6%,87.2%,97.6%,98.8%
COc1ccc2c(/C=C3/C(=O)NC(=S)NC3C)cc(=O)oc2c1 (stereo not given),98.9%,96.7%,93.1,92.8,105%,93%,82.3%,88.9%,95.8,101%,108%,98.1%,99.4%,103%,98.4,89.4,97.9%,101%,83.5%,109%
CC1(C)CC[C@]2(C(=O)NCC#CCN3CCOCC3)CC[C@]3(C)C(=CC[C@@H]4[C@@]5(C)Cc6c([nH]c7ccccc67)C(C)(C)[C@@H]5CC[C@]43C)[C@@H]2C1,95.9%,95.1%,96.1,98.1,90.1%,79.8%,85.2%,72%,92.7,30.5%,103%,65.3%,95%,91.4%,98.6,87.7,79.7%,107%,47.5%,80.7%
